Most compounds without a hit are left out; they make up all but 0.52% or so of the library.
CatB mixtures = cathepsin B inhibitors from pooled compounds, primary screen, biochemical, compound mixtures, AMC fluorescence; P07858; inhibition, %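 (ten-compound pools at 5 µM per compound and 50 µM total)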; Purified cathepsin B, AMC dipeptide fluorescence; 0.06% of 62,000 active; AID 488, 2006; in the data active = inhibition above about 22%, passing the limit was not always enough
CatL inh = inhibitors of human cathepsin L, biochemical; 0.17% of 58,000 active; purified cathepsin L, fluorogenic substrate, fluorescence; inhibition, %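 (tested at 10 µM)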; AID 460, 2006; in the data active = inhibition above about 45%
Htt clearance = clearance of mutant huntingtin inclusions, primary screen, imaging, HeLa Exon1htt(103Q)mCFP, confocal imaging; aggregate imaging; zero = plate's median compound well; inhibition, % at 1.5 µM; 0.42% of 47,000 active; AID 853, 2007;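 active = inhibition of aggregate fluorescence above about 70%, also judged a hit by eye on the cell image, limit read from the data, passing the limit was not always enough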;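 also: cells exposed to compound for three days before fixation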
CatB inh = human cathepsin B inhibitors, primary screen, biochemical, fluorogenic substrate; inhibition, %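 (tested at 10 µM)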; P07858; 0.1% of 63,000 active; purified cathepsin B, fluorescence; in the data active = inhibition above about 21%
CatS inh = inhibitors of human cathepsin S, biochemical, compound mixtures; 0.06% of 62,000 active; AID 501, 2006; recombinant cathepsin S, AMC dipeptide fluorescence, pooled mixtures; inhibition, %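 (tested at 5 µM per compound within 10-compound mixtures)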; in the data active = inhibition above about 32%, passing the limit was not always enough
Target sequence (P25774 115-331 limits assumed): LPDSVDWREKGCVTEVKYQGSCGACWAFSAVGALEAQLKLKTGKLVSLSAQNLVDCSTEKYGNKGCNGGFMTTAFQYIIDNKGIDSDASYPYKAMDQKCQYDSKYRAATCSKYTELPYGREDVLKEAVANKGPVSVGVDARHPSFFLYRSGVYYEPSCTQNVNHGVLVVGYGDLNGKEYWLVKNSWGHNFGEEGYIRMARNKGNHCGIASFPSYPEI
Numbers stand for hits.

For Cc1cc2ncn(S(=O)(=O)c3ccc(S(=O)(=O)N4CCCCCC4)cc3)c2cc1C the results were Htt clearance 71.
For CCCc1nc(SCC(=O)Nc2cc(C)on2)c2ccccc2n1 the results were CatB mixtures inactive, CatL inh inactive, CatB inh inactive and CatS inh inactive.
For CCOc1ccc(S(=O)(=O)n2nnc3ccccc32)cc1C the results were CatB mixtures inactive, CatL inh inactive, Htt clearance 74, CatB inh inactive and CatS inh inactive.
`Cc1ccc2nc(C(O)C(O)c3nc4ccc(C)cc4[nH]3)[nH]c2c1` (stereo unspecified) gave CatB mixtures inactive, CatL inh 62, CatB inh inactive and CatS inh inactive.
For C[C@]12C=CC(=O)C=C1CC[C@H]1[C@@H]3C[C@@H](O)[C@](O)(C(=O)CO)[C@@]3(C)C[C@H](O)[C@@]12F the results were CatB mixtures inactive, CatL inh 94 and CatS inh inactive.
For Cc1cc(C)nc(N2CCCC(C(=O)NCCC3=CCCCC3)C2)n1 (stereo unspecified) the results were CatB mixtures inactive, CatL inh inactive, Htt clearance inactive, CatB inh inactive and CatS inh inactive.
Screening N#C/C(C(=O)Oc1ccccc1)=C1/Nc2ccccc2-c2ccccc21 returned Htt clearance inactive.
Screening CCC(Sc1nnnn1-c1ccccc1)C(=O)NC(C)c1ccccc1 (stereo unspecified) returned CatB mixtures inactive, CatL inh inactive, Htt clearance 71, CatB inh inactive and CatS inh inactive.
CCOc1ccc(S(=O)(=O)n2cnc3cc(C)c(C)cc32)cc1 was read as CatB mixtures inactive, CatL inh inactive, Htt clearance inactive, CatB inh inactive and CatS inh inactive.
Fc1ccc(-c2nnc3ccc(N4CCc5ccccc5C4)nn23)cc1 was read as CatB mixtures inactive, CatB inh inactive and CatS inh inactive.
Screening Nc1nonc1C(=O)NCCNCc1ccccc1OCc1ccccc1F returned CatB mixtures inactive, CatL inh inactive, CatB inh 23 and CatS inh inactive.
Screening COc1ccc2ncn(-c3ccccc3)c2c1 returned CatB mixtures inactive, CatL inh inactive, Htt clearance 75, CatB inh inactive and CatS inh inactive.
`COc1ccc(S(=O)(=O)n2nc(OC(=O)c3cccs3)cc2N)cc1` gave CatB mixtures 68, CatL inh inactive, Htt clearance inactive, CatB inh 76 and CatS inh inactive.
O=C(CCn1c(=O)oc2ccccc21)N(Cc1ccccc1)c1ccccn1 was read as Htt clearance 73.
For Cc1cc(NC(=O)CSc2nc(CCC3CCCC3)nc3ccccc23)no1 the results were CatB mixtures inactive, CatL inh inactive, Htt clearance 84, CatB inh inactive and CatS inh inactive.
`O=C(CCn1cccc1)NCCc1ccc(Cl)cc1` gave CatB mixtures inactive, CatL inh inactive, CatB inh inactive and CatS inh inactive.
`CSc1nc(C2CC2)cc(-c2cccs2)c1C#N` gave CatB mixtures inactive, CatL inh inactive, Htt clearance inactive, CatB inh 48 and CatS inh inactive.
For Nc1nonc1C(=O)NCCNCc1cc(Br)ccc1OCc1ccccc1F the results were CatB mixtures inactive, CatL inh inactive, Htt clearance inactive, CatB inh inactive and CatS inh inactive.
For NC(=O)CCn1c(=O)oc2ccccc21 the results were CatB mixtures inactive, CatL inh inactive, Htt clearance inactive, CatB inh inactive and CatS inh inactive.
Screening CC1(C)O[C@@H]2C[C@H]3[C@@H]4CCC5=CC(=O)C=C[C@]5(C)[C@@]4(F)[C@@H](O)C[C@]3(C)[C@]2(C(=O)CO)O1 returned CatB mixtures inactive, CatL inh inactive, CatB inh inactive and CatS inh inactive.
`Cc1cccc(NC(=O)Cc2noc3ccccc23)c1` gave Htt clearance 84.
Cc1ccc2nc(C(F)OC(F)(F)F)[nH]c2c1 (stereo unspecified) was read as CatB mixtures inactive, Htt clearance 73, CatB inh inactive and CatS inh inactive.
COc1ccc(NS(=O)(=O)c2ccc(SC)cc2)cc1 was read as CatB mixtures inactive, Htt clearance 86, CatB inh inactive and CatS inh inactive.
`Cc1cccc(NC(=O)CC(C)(C)C)c1` gave CatB mixtures inactive, CatL inh inactive, Htt clearance inactive, CatB inh inactive and CatS inh inactive.

From PubChem BioAssay
